Results reported in the supplement of paper PMC10849652.
About 8,800 targets were measured; listed, in parts, are those with a hit and a random draw of the rest. About 0.5% of all pairs of compound and target were hits. Unmarked numbers belong to inactive results.

Assays:
Assay in all cases: log2 fold change, soluble protein after heating vs DMSO (PISA); higher = thermal stabilisation; K562 lysate, 10 uM; active = over 0.2 and 3.5 SD of the protein, either way, in both replicates (recomputed)
vemurafenib = compound: CCCS(=O)(=O)Nc1ccc(F)c(C(=O)c2c[nH]c3ncc(-c4ccc(Cl)cc4)cc23)c1F [vemurafenib]
In short: (§1)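 To prepare the extract, K562 pellets were dounce-homogenised in PBS pH 7.4 with 1 mM MgCl2, giving crude material at 1 mg/mL protein. This was treated with 10 μM compound for 30 min, then heated in aliquots for 3 min over 48°C-58°C before pooling and addition of NP-40 to 0.5% at 4°C. Centrifugation at 21,000xg for 90 min left soluble protein in the supernatant, which TMTpro 16plex LC-MS/MS quantified with equalised channel sums. Results are log-two fold changes in thermal stability compared with solvent controls, from duplicates.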

[1] = compound: CCCS(=O)(=O)Nc1ccc(F)c(C(=O)c2c[nH]c3ncc(Cl)cc23)c1F
In short: as §1

barasertib = compound: CCN(CCCOc1ccc2c(Nc3cc(CC(=O)Nc4cccc(F)c4)[nH]n3)ncnc2c1)CCOP(=O)(O)O [barasertib]
In short: as §1

[2] = compound: CC[C@@H]1C(=O)N(C)c2cnc(Nc3ccc(C(=O)NC4CCN(C)CC4)cc3OC)nc2N1C1CCCC1
In short: as §1

volasertib = compound: CC[C@@H]1C(=O)N(C)c2cnc(Nc3ccc(C(=O)N[C@H]4CC[C@H](N5CCN(CC6CC6)CC5)CC4)cc3OC)nc2N1C(C)C [volasertib]
In short: as §1

[3] = compound: CCn1c(C(=O)N(C2CC2)C2CC2)cc2c3c(ncn3C)c(Nc3cc(C)n(C)n3)nc21
In short: as §1

[4] = compound: CCn1cc(-c2ccnc3[nH]c(-c4cccc(CN(C)C)c4)cc23)c(-c2ccc(NC(=O)N(C)C)cc2)n1
In short: as §1

[5] = compound: CN1CCC(CNc2ccc3ncc(-c4cccc(OC(F)(F)F)c4)n3n2)CC1
In short: as §1

saracatinib = compound: CN1CCN(CCOc2cc(OC3CCOCC3)c3c(Nc4c(Cl)ccc5c4OCO5)ncnc3c2)CC1 [saracatinib]
In short: as §1

sotrastaurin = compound: CN1CCN(c2nc(C3=C(c4c[nH]c5ccccc45)C(=O)NC3=O)c3ccccc3n2)CC1 [sotrastaurin]
In short: as §1

alvocidib = compound: CN1CC[C@H](c2c(O)cc(O)c3c(=O)cc(-c4ccccc4Cl)oc23)[C@H](O)C1 [alvocidib]
In short: as §1

Tubastatin A = compound: CN1CCc2c(c3ccccc3n2Cc2ccc(C(=O)NO)cc2)C1 [Tubastatin A]
In short: as §1

[6] = compound: CNC(=O)C1=CC=CC=C1NC2=NC(=NC=C2Cl)NC3=C(C=C(C=C3)N4CCOCC4)OC
In short: as §1

defactinib = compound: CNC(=O)c1ccc(Nc2ncc(C(F)(F)F)c(NCc3nccnc3N(C)S(C)(=O)=O)n2)cc1 [defactinib]
In short: as §1

[7] = compound: CNc1nc(-c2ccc3c(N)n[nH]c3c2)cc(N2C[C@@H](C(=O)NC3CCCCC3)CC[C@H]2C)n1
In short: as §1

encorafenib = compound: COC(=O)N[C@@H](C)CNc1nccc(-c2cn(C(C)C)nc2-c2cc(Cl)cc(NS(C)(=O)=O)c2F)n1 [encorafenib]
In short: as §1

[8] = compound: COC(=O)[C@H](CCSC)NC(=O)C1=C(C=C(C=C1)NC[C@H](CS)N)C2=CC=CC=C2
In short: as §1

alisertib = compound: COc1cc(Nc2ncc3c(n2)-c2ccc(Cl)cc2C(c2c(F)cccc2OC)=NC3)ccc1C(=O)O [alisertib]
In short: as §1

[9] = compound: COc1cc2nc(-c3cc(F)ccc3O)nc(N[C@@H]3CNC[C@H]3C(C)(C)O)c2cc1OC
In short: as §1

gefitinib = compound: COc1cc2ncnc(Nc3ccc(F)c(Cl)c3)c2cc1OCCCN1CCOCC1 [gefitinib]
In short: as §1

UniProt Q99943, sequence (Q99943 whole entry, looked up): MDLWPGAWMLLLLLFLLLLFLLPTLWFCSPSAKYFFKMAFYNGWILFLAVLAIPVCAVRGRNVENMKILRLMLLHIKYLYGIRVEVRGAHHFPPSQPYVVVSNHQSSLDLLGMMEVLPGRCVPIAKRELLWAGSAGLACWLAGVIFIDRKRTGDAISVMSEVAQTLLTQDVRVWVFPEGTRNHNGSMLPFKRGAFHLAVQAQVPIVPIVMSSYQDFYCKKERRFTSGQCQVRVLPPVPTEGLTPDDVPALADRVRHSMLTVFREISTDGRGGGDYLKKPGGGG
UniProt Q9Y6B7, sequence (Q9Y6B7 whole entry, looked up): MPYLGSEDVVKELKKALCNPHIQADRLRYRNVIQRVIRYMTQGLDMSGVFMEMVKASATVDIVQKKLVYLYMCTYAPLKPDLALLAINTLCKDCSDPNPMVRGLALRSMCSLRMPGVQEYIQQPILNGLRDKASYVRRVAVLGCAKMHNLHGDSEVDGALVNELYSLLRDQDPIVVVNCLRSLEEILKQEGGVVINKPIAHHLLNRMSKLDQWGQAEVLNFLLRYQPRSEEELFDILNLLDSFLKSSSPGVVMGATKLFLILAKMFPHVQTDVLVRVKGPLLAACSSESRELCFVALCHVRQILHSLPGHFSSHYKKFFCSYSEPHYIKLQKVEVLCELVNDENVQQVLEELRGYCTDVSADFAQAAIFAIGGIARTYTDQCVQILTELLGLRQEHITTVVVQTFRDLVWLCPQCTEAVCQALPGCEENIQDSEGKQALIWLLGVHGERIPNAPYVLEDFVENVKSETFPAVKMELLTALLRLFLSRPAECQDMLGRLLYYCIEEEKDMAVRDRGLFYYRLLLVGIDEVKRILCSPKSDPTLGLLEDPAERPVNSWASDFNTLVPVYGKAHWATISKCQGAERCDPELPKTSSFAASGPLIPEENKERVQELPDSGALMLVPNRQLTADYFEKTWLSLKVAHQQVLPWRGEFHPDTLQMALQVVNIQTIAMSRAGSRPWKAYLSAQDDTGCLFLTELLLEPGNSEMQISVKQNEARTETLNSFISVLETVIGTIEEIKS
UniProt P00568, sequence (P00568 whole entry, looked up): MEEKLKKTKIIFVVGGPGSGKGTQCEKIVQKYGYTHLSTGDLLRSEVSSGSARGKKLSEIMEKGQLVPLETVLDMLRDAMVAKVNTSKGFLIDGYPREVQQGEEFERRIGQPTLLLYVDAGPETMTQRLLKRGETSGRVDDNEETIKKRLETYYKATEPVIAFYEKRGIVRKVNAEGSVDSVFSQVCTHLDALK
UniProt P09110, sequence (P09110 whole entry, looked up): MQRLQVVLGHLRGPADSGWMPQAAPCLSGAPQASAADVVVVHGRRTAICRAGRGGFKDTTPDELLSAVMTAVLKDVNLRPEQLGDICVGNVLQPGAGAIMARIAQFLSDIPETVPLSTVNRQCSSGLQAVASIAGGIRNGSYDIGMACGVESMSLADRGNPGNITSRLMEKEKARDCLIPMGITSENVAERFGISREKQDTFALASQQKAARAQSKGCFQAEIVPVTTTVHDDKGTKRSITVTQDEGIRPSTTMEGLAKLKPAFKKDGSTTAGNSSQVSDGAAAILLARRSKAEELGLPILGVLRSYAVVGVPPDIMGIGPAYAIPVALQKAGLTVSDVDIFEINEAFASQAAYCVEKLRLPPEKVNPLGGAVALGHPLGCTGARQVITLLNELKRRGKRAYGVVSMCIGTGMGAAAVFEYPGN
UniProt P07355, sequence (P07355 whole entry, looked up): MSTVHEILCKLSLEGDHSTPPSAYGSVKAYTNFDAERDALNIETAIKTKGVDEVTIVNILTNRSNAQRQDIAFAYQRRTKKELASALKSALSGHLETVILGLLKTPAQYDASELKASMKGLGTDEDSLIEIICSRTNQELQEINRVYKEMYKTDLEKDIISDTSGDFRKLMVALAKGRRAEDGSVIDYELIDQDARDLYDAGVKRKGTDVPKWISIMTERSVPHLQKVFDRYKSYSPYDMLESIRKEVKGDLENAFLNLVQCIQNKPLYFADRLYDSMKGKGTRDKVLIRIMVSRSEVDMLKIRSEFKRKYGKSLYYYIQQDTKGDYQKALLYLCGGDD
UniProt Q8N6T3, sequence (Q8N6T3 whole entry, looked up): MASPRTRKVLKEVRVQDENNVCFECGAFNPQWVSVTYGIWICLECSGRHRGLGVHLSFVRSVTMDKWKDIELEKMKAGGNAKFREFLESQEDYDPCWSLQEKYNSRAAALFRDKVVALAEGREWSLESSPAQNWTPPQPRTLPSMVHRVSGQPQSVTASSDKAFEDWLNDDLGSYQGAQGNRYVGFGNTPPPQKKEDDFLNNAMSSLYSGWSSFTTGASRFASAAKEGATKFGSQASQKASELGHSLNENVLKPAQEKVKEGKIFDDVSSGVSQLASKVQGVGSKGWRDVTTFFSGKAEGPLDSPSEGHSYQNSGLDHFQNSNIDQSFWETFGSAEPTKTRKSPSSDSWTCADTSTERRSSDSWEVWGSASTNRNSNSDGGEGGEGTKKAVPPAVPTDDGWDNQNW
UniProt Q8NFV4, sequence (Q8NFV4 whole entry, looked up): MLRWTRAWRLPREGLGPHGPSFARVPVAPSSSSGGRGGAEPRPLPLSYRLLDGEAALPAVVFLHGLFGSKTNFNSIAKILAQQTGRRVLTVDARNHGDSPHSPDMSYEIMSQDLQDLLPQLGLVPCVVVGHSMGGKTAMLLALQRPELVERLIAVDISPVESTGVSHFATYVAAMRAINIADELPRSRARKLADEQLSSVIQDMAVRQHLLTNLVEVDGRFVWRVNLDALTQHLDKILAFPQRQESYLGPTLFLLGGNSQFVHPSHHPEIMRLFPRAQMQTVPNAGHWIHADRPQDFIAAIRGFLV
UniProt Q9UHB7, sequence (Q9UHB7 whole entry, looked up): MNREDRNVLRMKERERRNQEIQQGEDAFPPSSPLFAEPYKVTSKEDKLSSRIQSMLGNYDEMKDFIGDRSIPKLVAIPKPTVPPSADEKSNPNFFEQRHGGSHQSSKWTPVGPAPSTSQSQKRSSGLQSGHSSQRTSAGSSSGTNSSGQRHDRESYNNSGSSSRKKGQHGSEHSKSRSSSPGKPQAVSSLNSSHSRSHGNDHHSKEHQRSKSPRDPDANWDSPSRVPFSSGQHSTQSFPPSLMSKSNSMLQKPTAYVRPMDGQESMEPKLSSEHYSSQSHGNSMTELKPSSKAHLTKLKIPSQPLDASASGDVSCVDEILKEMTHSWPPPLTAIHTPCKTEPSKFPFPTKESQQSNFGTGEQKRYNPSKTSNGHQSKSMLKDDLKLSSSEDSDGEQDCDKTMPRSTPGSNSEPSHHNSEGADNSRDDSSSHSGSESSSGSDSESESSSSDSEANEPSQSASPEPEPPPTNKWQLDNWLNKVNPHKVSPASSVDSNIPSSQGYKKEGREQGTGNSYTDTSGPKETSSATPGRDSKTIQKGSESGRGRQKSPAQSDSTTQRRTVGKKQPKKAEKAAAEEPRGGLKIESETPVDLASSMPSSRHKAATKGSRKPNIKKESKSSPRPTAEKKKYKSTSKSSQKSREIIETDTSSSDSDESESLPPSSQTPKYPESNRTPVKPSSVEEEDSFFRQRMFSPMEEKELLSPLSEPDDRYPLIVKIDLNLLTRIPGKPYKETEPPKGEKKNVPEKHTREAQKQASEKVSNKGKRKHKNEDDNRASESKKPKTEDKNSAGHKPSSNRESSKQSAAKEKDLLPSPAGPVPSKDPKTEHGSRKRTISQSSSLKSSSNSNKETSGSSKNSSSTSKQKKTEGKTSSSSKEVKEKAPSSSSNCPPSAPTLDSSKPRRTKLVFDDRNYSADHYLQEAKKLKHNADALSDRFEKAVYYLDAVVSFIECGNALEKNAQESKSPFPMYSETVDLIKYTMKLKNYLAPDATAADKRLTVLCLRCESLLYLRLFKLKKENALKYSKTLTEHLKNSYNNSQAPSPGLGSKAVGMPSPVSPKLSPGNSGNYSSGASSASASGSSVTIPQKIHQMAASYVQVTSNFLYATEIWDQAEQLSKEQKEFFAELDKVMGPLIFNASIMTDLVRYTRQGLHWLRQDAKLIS
UniProt Q8IZP0, sequence (Q8IZP0 whole entry, looked up): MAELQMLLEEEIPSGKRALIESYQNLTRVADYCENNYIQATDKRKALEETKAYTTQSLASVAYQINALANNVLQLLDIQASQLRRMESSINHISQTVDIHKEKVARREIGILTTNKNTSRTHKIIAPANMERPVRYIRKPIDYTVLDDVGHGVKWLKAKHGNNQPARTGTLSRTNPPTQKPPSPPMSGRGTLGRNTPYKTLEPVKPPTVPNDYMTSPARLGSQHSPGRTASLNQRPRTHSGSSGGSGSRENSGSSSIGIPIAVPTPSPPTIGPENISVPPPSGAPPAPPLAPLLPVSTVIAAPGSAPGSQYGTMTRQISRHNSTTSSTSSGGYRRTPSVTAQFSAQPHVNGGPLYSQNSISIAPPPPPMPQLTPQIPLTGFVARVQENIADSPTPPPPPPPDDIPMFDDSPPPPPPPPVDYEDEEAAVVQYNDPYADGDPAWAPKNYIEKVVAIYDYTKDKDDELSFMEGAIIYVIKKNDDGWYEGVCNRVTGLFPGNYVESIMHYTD
UniProt P51649, sequence (P51649 whole entry, looked up): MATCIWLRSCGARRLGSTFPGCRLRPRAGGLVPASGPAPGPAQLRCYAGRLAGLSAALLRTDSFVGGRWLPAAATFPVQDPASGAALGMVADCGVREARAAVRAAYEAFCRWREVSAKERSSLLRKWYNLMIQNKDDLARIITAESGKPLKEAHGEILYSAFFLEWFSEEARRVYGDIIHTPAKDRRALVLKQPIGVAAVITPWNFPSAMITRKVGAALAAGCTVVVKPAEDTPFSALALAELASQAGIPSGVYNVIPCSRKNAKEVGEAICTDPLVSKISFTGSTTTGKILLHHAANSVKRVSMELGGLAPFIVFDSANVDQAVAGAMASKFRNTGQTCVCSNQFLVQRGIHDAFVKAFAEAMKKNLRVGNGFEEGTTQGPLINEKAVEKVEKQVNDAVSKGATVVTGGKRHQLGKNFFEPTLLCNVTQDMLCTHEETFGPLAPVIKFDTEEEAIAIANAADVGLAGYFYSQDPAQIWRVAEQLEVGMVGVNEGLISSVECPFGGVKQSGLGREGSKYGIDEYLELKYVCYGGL

Row | Target | log2 fold change (vemurafenib) | log2 fold change [1] | log2 fold change (barasertib) | log2 fold change [2] | log2 fold change (volasertib) | log2 fold change [3] | log2 fold change [4] | log2 fold change [5] | log2 fold change (saracatinib) | log2 fold change (sotrastaurin) | log2 fold change (alvocidib) | log2 fold change (Tubastatin A) | log2 fold change [6] | log2 fold change (defactinib) | log2 fold change [7] | log2 fold change (encorafenib) | log2 fold change [8] | log2 fold change (alisertib) | log2 fold change [9] | log2 fold change (gefitinib)
1 | ANXA2 isoform 2 (UniProt P07355) | -0.03 | -0.004 | -0.021 | 0 | 0.017 | 0.033 | -0.003 | -0.02 | 0.013 | -0.012 | 0.012 | 0.013 | -0.012 | -0.011 | -0.026 | -0.03 | -0.007 | 0.002 | 0.003 | -0.009
2 | ALKBH4 (UniProt Q9NXW9) | 0.061 | 0.018 | 0.086 | -0.133 | -0.068 | 0.074 | 0.025 | 0 | -0.019 | 0.036 | 0.029 | -0.093 | -0.003 | 0.166 | 0.026 | 0.053 | -0.02 | 0.019 | -0.03 | 0.044
3 | ALDH5A1 isoform 2 (UniProt P51649) | -0.016 | 0.011 | -0.009 | -0.024 | -0.001 | 0.031 | 0.004 | 0.008 | 0 | -0.023 | 0.063 | 0.048 | 0.007 | 0.016 | -0.02 | -0.028 | 0.077 | 0.001 | 0.006 | -0.042
4 | AKAP8L (UniProt Q9ULX6) | -0.003 | 0.033 | -0.066 | -0.036 | -0.042 | 0.019 | -0.042 | -0.01 | 0.002 | 0.013 | -0.003 | -0.183 | 0.008 | 0.003 | -0.109 | 0.059 | -0.032 | 0.043 | 0.011 | 0.009
5 | AFF4 (UniProt Q9UHB7) | 0.157 | -0.012 | -0.072 | 0.001 | -0.019 | 0.023 | -0.133 | -0.04 | -0.009 | 0.002 | -0.235 | -0.086 | -0.046 | 0.077 | 0.018 | 0.011 | -0.027 | -0.022 | 0.015 | 0.013
6 | ABHD11 (UniProt Q8NFV4) | 0.062 | -0.051 | 0.093 | -0.029 | -0.082 | 0.028 | -0.109 | 0.024 | -0.026 | -0.016 | 0 | 0.032 | -0.066 | 0.034 | 0.087 | -0.028 | 0.173 | -0.027 | 0.022 | 0.004
7 | APOBEC3C (UniProt Q9NRW3) | -0.027 | 0.021 | -0.006 | 0.075 | -0.014 | -0.081 | -0.038 | 0.034 | 0.018 | 0.114 | -0.019 | -0.121 | 0.018 | 0.013 | -0.007 | 0.047 | -0.067 | 0.009 | 0.003 | -0.005
8 | AGPAT1 (UniProt Q99943) | 0.008 | 0.016 | 0.038 | -0.013 | 0.006 | -0.004 | 0.068 | -0.049 | 0.038 | -0.009 | -0.002 | -0.015 | 0.052 | -0.007 | -0.033 | 0.075 | -0.016 | -0.015 | -0.232 | 0.028
9 | ABCF3 (UniProt Q9NUQ8) | 0.013 | 0.037 | 0.03 | -0.079 | -0.099 | 0.044 | 0.015 | -0.059 | -0.006 | 0.033 | 0.013 | -0.172 | 0.029 | -0.01 | -0.01 | -0.031 | 0.11 | 0.004 | -0.003 | -0.006
10 | AP4B1 (UniProt Q9Y6B7) | 0.026 | 0.087 | 0.028 | -0.01 | -0.009 | 0.011 | -0.035 | 0.02 | 0.042 | -0.027 | -0.053 | -0.021 | -0.051 | -0.001 | 0.041 | 0.057 | -0.01 | -0.014 | -0.121 | 0.031
11 | ARFGAP1 (UniProt Q8N6T3) | 0.063 | -0.01 | 0.225 | 0.204 | -0.02 | 0.171 | 0.001 | 0.029 | 0.056 | -0.07 | -0.001 | -0.008 | 0.105 | 0.115 | 0.025 | 0.355 | -0.054 | 0.245 | 0.097 | 0.209
12 | ABI1 isoform 9 (UniProt Q8IZP0) | -0.021 | 0.005 | -0.01 | 0.052 | -0.038 | -0.001 | -0.116 | 0.217 | -0.029 | -0.019 | -0.096 | 0.053 | 0.005 | -0.038 | 0.025 | 0.003 | -0.057 | -0.02 | 0.018 | -0.015
13 | AARS2 (UniProt Q5JTZ9) | 0.041 | -0.052 | 0.029 | -0.055 | -0.037 | 0.027 | 0.027 | -0.053 | 0.003 | 0.031 | 0.064 | -0.093 | -0.011 | -0.05 | -0.017 | 0.006 | 0.106 | 0.02 | -0.119 | -0.02
14 | ACAA1 (UniProt P09110) | 0.034 | 0.033 | -0.027 | 0.006 | 0.036 | 0.001 | -0.049 | 0.039 | 0.002 | -0.004 | -0.027 | 0.043 | 0.008 | 0.008 | 0.093 | -0.021 | 0.012 | -0.035 | 0.01 | 0.015
15 | AK1 (UniProt P00568) | 0.01 | -0.036 | -0.012 | -0.027 | 0.021 | 0.017 | 0.332 (active) | -0.135 | -0.012 | -0.024 | 0.154 | 0.009 | -0.034 | -0.035 | -0.007 | -0.036 | -0.07 | 0 | 0.013 | -0.019
16 | ANKRD52 (UniProt Q8NB46) | -0.052 | 0.032 | 0.029 | -0.019 | 0.097 | 0.063 | 0.061 | -0.015 | -0.022 | -0.008 | -0.002 | -0.132 | -0.003 | 0.076 | 0.014 | 0.047 | 0.11 | 0.005 | 0 | 0.039
